# Compound activity as filed in PubChem.
# An excerpt weighted towards active compounds, which were near 0.81% of everything screened.
# RTF Ca sens inh – cardiac RTF calcium desensitization. P19429+P45379. IANBD-labeled cardiac RTF, Ca2+ fluorescence. inhibition, % at 7.15 µM. 340,000 tested, 0.12% active. AID 493244;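 active = inhibition above the mean inhibition of all tested compounds plus 3 SD, cut at about 17% in these data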;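 also: assay run at fixed EC70 calcium of 1.6 mM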
# LANA DNA inh – blocks KSHV LANA C-terminal domain binding to DNA | MBP-C-LANA/FAM-LBS DNA binding, fluorescence polarization | inhibition, % at 9 µM | 340,000 tested, 0.078% active | AID 504423;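 active = highest replicate inhibition at or above 60% at 9 µM, even if other replicates fall short; inactive = all replicates below 60% inhibition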;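 also: 0% = neutral control wells and 100% = 4 µM acridine orange control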
# cardiac RTF act – cardiac RTF calcium sensitization; P19429+P45379; IANBD-labeled TnC RTF fluorescence at EC20 calcium; 0% EC20 calcium, 100% full calcium; activation, % at 7.2 µM; 340,000 tested, 0.24% active; AID 493008;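 active = activation above the mean over all tested compounds plus 3 SD, cut at about 30% in these data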;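 also: rise in fluorescence read as greater calcium sensitivity of cardiac thin filaments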
# Keap1 Nrf2 FP – inhibitors of human Keap1-Nrf2 protein-protein interaction. Q14145. Keap1 Kelch-Nrf2 peptide fluorescence polarization, 1536-well. inhibition, % at 9.4 µM. 340,000 tested, 0.15% active; in the data active = inhibition above about 12%;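 also: human Keap1 Kelch domain with fluorescein labeled Nrf2 9mer peptide probe; 0% = neutral control wells and 100% = peptide positive control; higher means more block of Keap1 binding to Nrf2 peptide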
# IDE cell inh – inhibitors of human insulin-degrading enzyme in cells. P14735. HEK cells, FAbetaB cleavage, fluorescence polarization. inhibition, % at 5.59 µM. 320,000 tested, 0.41% active;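 active = percent inhibition above the average of all tested compounds plus 3 SD, set per screening campaign, cut at about 16% in these data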;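 also: IDE supplied by intact live HEK cells; FP after avidin binding of uncleaved biotin substrate so inhibition keeps polarization high; 0% = DMSO wells and 100% = 60 µM reference IDE inhibitor Ii1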
# Target sequence (P14735 whole entry, looked up): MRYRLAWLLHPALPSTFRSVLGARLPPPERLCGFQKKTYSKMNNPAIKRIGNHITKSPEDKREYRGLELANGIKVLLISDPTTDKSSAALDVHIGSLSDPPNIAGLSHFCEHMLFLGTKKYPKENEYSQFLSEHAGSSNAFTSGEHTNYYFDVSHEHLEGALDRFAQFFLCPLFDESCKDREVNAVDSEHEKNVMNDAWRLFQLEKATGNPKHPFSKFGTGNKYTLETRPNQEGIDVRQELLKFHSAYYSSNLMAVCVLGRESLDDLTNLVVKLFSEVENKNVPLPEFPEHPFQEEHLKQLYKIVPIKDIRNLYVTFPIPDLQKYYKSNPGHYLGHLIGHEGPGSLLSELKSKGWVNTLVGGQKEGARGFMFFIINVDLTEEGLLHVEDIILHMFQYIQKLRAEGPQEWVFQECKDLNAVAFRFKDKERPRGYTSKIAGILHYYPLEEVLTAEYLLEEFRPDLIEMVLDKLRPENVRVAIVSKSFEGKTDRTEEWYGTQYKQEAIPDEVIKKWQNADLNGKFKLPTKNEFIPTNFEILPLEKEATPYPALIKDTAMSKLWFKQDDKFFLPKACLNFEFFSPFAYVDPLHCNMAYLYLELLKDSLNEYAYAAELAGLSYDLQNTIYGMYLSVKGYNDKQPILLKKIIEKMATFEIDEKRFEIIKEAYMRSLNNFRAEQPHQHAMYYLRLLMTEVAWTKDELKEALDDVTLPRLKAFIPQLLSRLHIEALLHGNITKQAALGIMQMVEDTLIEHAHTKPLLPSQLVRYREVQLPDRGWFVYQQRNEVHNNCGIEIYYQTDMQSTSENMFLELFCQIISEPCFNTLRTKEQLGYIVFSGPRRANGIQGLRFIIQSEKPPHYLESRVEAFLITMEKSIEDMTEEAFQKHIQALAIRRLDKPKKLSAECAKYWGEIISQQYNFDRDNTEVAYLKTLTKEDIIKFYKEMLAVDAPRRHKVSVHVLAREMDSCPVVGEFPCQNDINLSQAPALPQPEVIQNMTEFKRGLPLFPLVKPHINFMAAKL
# IDE cell activ – activators of human insulin-degrading enzyme in cells; HEK cells, FAbeta-B cleavage, fluorescence polarization; 0% vehicle, 100% cell-free pure enzyme wells; activation, % at 5.96 µM; 340,000 tested, 0.073% active;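 active = activation above the mean of all tested compounds plus 3 SD, set per screening campaign, cut at about 17% in these data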
# Starred values were filed as active, the others as inactive; · = no result given.
SMILES,RTF Ca sens inh,LANA DNA inh,cardiac RTF act,Keap1 Nrf2 FP,IDE cell inh,IDE cell activ
O=C1C(SCCO)=C(SCCO)C(=O)c2ccccc21,-6.3,1.5,2.6,1.9,53.1*,-121.2
N#C/C(=C/c1ccc(N2CCOCC2)o1)C(=O)Nc1ccccc1,-177.5,-10.2,132.2*,-29.5,·,-97.9
Cc1ccc(NC(=O)CN2C(=O)NC3(CCCC3)C2=O)cc1S(=O)(=O)N1CCCCC1,5.5,0.5,-4.7,-2.7,-1.7,7.6
CC(C)N1CCN(Cc2ccc3c(c2)Cc2ccccc2-3)CC1CCO (stereo not drawn),-10.7,-0.9,-0.1,2.2,2.1,4.1
C=C(C)C(=O)Nc1cccc(C2=NOC3(C2)C[C@@H](C(N)=O)N(C(=O)/C=C/C=C/C)C3)c1 (stereo partly drawn),-9.1,67.5*,-1.3,-6.2,6.1,-0.7
CCc1cc(C(=O)c2ccccc2OC)c(N)s1,-3.3,0.2,-6.2,-2.7,-0.6,0.7
C#CCOCCOCCOCCNc1nc(N2CCN(C(=O)CCCCCCCCCCNC(=O)[C@H]([C@@H](C)CC)n3cc(CCCCCN)nn3)CC2)nc(N2CCN(C(=O)CCCCCCCCCCNC(=O)[C@H](CO)n3cc(CCCCCN)nn3)CC2)n1,-7.8,-9.0,-1.9,1.5,8.6,36.9*
NC(=O)c1ccc(N=Nc2c(O)c3ccccc3[nH]c2=O)cc1,·,·,·,·,0.4,·
Fc1ccc(COc2ccccc2CNCc2ccncc2)cc1,-9.4,-1.0,-0.3,-3.0,17.4*,-13.7
N#C/C(=C\c1ccc(O)c(O)c1)C(=O)N1CCCC1,-3.5,1.8,6.9,-3.2,3.6,-1.0
CC[C@H]1c2[nH]c3ccccc3c2C[C@@H]2C(=O)N(c3ccc(F)cc3)C(=O)N21,4.8,1.0,0.0,-1.5,4.1,3.3
COc1cc2cc(c1Cl)N(C)C(=O)CC(OC(=O)C(C)N(C)C(C)=O)C1(C)OC1C(C)C1CC(O)(NC(=O)O1)C(OC)C=CC=C(C)C2 (stereo not drawn),0.5,-1.3,-2.2,-2.9,·,0.8
CCCOc1ncnc2c1[nH]c1ccc(C)cc12,·,·,·,·,37.1*,·
Cc1ccc2[nH]c3c(N4CCc5ccccc5C4)ncnc3c2c1,-7.0,-0.7,-3.6,-0.6,61.8*,-17.0
CCN1/C(=C/c2ccc3cc(C)ccc3[n+]2CC)Sc2ccc3sccc3c21,-88.3,-2.4,35.9*,0.7,7.1,-39.9
O=C1OCc2ccc(NC(=O)C3CC3)cc21,-1.5,84.1*,3.4,2.2,5.5,5.2
CC(=O)N1CCCN(Cc2nc(C3(c4ccc(C)cc4)CCCC3)no2)CC1,-7.5,-2.8,-3.2,-6.8,-0.3,1.9
C=C(C)C(=O)Nc1cccc(C2=NOC3(C2)C[C@@H](C(N)=O)N(C(=O)/C(C)=C/C)C3)c1 (stereo partly drawn),-13.4,84.5*,-2.6,-0.7,-0.1,-3.3
O=c1cc(-c2ccccc2Cl)oc2cccc(O)c12,1.9,-0.4,5.4,-6.9,-1.8,-5.2
COC(=O)Cn1c(C)c(/C=C/c2cc[n+](C)cc2)c2ccccc21,-80.4,-29.2,64.0*,-85.8,·,-9.6
N#CC1(C#N)C(c2ccccc2)OC23CCCCC2C1(C#N)C(=N)O3 (stereo not drawn),-24.4,44.1,30.4*,21.2*,-0.2,3.3
COc1ccccc1N=Cc1c(C)c(C#N)c2[nH]c3ccccc3n2c1=O,-13.0,-0.2,62.1*,0.1,0.6,-0.7
NS(=O)(=O)c1ccc(NC(=O)C2C3C=CC(C3)C2C(=O)O)cc1 (stereo not drawn),-2.7,-1.4,0.5,0.8,6.3,1.5
CC1CC(C)CN(CCCNC(=O)c2ccc3c(c2)ncn3C2CCCC2)C1 (stereo not drawn),-3.5,-0.6,2.8,0.0,0.4,6.9
COc1ccc(N=C2S/C(=C\c3ccc(N4CCOCC4)o3)C(=O)N2CCc2c[nH]c3ccccc23)cc1,-28.2,0.9,31.6*,-4.6,6.6,-21.2
SMILES,RTF Ca sens inh,LANA DNA inh,cardiac RTF act,Keap1 Nrf2 FP,IDE cell inh,IDE cell activ
CCN(CC(=O)Nc1ccccc1C(F)(F)F)C(=O)c1cc(-c2ccccc2)nn1-c1ccccc1,0.7,·,-4.8,·,-5.5,2.6
CC(=O)Nc1ccc(SCC(=O)Nc2ccccc2N2CCOCC2)cc1,6.9,-2.5,1.3,-8.4,-0.2,-3.2
CC(C)CCn1nnnc1CN1CCN(c2ccccc2)CC1,2.1,1.7,-3.9,-3.4,1.4,18.5*
O=C(O)c1ccccc1-c1ccc(/C=c2\sc3nc4cc(Br)cnc4n3c2=O)o1,54.6*,74.2*,-12.9,-20.6,5.5,-9.8
CC(C)c1ccc(/C=C/C(=O)NC(=S)Nc2ccc(CN3CCOCC3)cc2)cc1,-6.6,-0.4,-8.8,-3.8,17.8*,-9.8
C/C=C(\C)C(=O)Nc1cccc(C2=NOC3(C2)C[C@@H](C(N)=O)N(C(=O)/C(C)=C/C)C3)c1 (stereo partly drawn),2.6,2.0,-0.4,3.5,-1.7,2.4
CCN(c1ccc(N=Cc2c(O)n(Cc3ccc(OC)cc3)c(=O)c3ccccc23)cc1)C(C)C,-27.6,7.0,418.1*,-3.9,·,0.4
O=C(NCCSc1ccc(Br)cc1)c1ccc2nc[nH]c2c1,4.5,-1.1,-2.9,-4.9,1.7,20.0*
O=C1NC(c2ccc(Br)cc2)Nc2ccccc21 (stereo not drawn),-0.2,106.9*,1.5,-6.3,0.4,-2.1
COC(=O)Cn1cc(/C=C/c2cc[n+](C)cc2)c2ccccc21,-116.9,-9.4,86.2*,-87.1,13.8,-5.8
O=C(NCc1cccc(C(F)(F)F)c1)c1cccc2c1C(=O)c1ccc(N3CCC(Cc4ccccc4)CC3)cc1S2(=O)=O,-193.5,9.5,95.0*,-1.6,1.7,-1.4
COc1ccc(CNc2ncnc3c2[nH]c2ccccc23)cc1,·,·,·,·,60.5*,·
COCCNC(=S)N1CCN(c2nc(-c3ccc(F)cc3)cs2)CC1,-4.1,-0.4,-0.4,-5.1,13.8,-8.5
O=[n+]1c2c(n([O-])c3cc(F)ccc31)CCCC2,-1.4,0.8,-0.9,-3.1,-1.9,1.2
